The source made the active and inactive calls. How the source made its calls: active means hit-call score of the fitted dose curve at least 0.9, where 1 is the maximum; inactive means score below 0.9.

This passage reports outcome and AC50 results from PubChem BioAssay (EPA / NIEHS).

The experiment in a line: ATG_GATA_CIS: Attagene CIS-FACTORIAL HepG2 Assay for human GATA Binding Protein (AID 2282944). Particulars: HepG2 GATA cis-element reporter, Attagene multiplex mRNA; actives raise or lower the signal. The procedure:
ATG_CIS is a cell-based, multiplexed-readout assay that uses HepG2, a human liver cell line, with measurements taken at 24 hours after chemical dosing in a 24-well plate.ATG_GATA_CIS is one of 52 assay component(s) measured or calculated from the ATG_CIS assay. It is designed to make measurements of mRNA induction, a form of inducible reporter, as detected with fluorescence intensity signals by Reverse transcription polymerase chain reaction (RT-PCR) and Capillary electrophoresis technology.Data from the assay component ATG_GATA_CIS was analyzed into 1 assay endpoint. This assay endpoint, ATG_GATA_CIS, was analyzed with bidirectional fitting relative to DMSO as the negative control and baseline of activity. Using a type of inducible reporter, measures of mRNA for gain or loss-of-signal activity can be used to understand the reporter gene at the transcription factor-level as they relate to the gene GATA1. Furthermore, this assay endpoint can be referred to as a primary readout, because this assay has produced multiple assay endpoints where this one serves a reporter gene function. To generalize the intended target to other relatable targets, this assay endpoint is annotated to the dna binding intended target family, where the subfamily is GATA proteins.
Human liver HepG2 cells are transiently transfected with multiple reporter transcription units (MRTUs) in 6-well plates using FuGene 6 reagent (Roche; 3 ml FuGene/1 mg DNA). The MRTU constructs are regulated by a cis-regulating element (promoter). […] A major difference between the CIS and TRANS system is that in CIS activities of endogenous TFs are measured, whereas the TRANS assay evaluates changes in activities of exogenous, chimeric NR-Gal4 proteins. […] At the end of 24 hour incubation, total RNA was isolated using TriZol reagent (Invitrogen). The isolated RNA is then reverse-transcribed using oligo(dT) primer and Mo-MLV reverse transcriptase (Invitrogen) with DNAse I (Ambion) treatment for 30 min. The one-tenth of the produced cDNA was amplified by PCR using Taq DNA polymerase (Invitrogen) and two reporter sequence-specific primers. The PCR products were fluorescently labeled by primer extension with 6-arboxyfluorescein (6-FAM) 5'-labeled reporter sequence-specific primer (2 min at 95 C, 20 s at 68 C and 10 min at 72 C) and these products were digested with 5U of HpaI (New England Biolabs) for 2h at 37 C. The fragments were purified using Qiaquick PCR columns (Qiagen), analyzed on an ABI 3130xL genetic analyzer (Applied Biosystems) with peak positions identified by using a set of X-rhodamine (ROX)-labeled MapMarker1000 molecular weight standards (BioVentures). The raw capillary electrophoresis data was processed using Attagraph software (Attagene).
In the case of `O=[N+]([O-])c1ccc(Nc2ccc(Nc3ccccc3)c(S(=O)(=O)O)c2)c([N+](=O)[O-])c1`, the result was inactive.
Regarding `FC1(F)C(F)(F)C(F)(F)C2(F)C(F)(C1(F)F)C(F)(F)C(F)(F)C1(F)C(F)(F)C(F)(F)C(F)(F)C(F)(F)C12F` (stereo not given), the outcome was inactive.
The same measure, in the same setting: next, `NC(N)=NC(=O)c1nc(Cl)c(N)nc1N`: “inactive”.
Same read-out and setting: to `CC(C)=CCC/C(C)=C/COC=O` belongs “inactive”.
Same read-out and setting: to `Nc1cc([N+](=O)[O-])ccc1Cl` belongs “inactive”; to `Cc1ccc(C(=O)c2cc(O)c(O)c([N+](=O)[O-])c2)cc1`, “inactive”; to `C=CC(C)(C)O`, “inactive”.
Consider `ClCCCl`, for which the compound was classed as inactive.
Still for that read-out and setting: next, `Cc1ccc(C=O)cc1`: “inactive”.
The same measure, in the same setting: next, `COC(C(=O)O)c1ccccc1` (stereo not given): “inactive”; `CC1(CO)CN(c2ccccc2)NC1=O` (stereo not given): “inactive”.
Same read-out and setting: to `CC1=CCC2C(C1)C2(C)C` (stereo not given) belongs “inactive”.
In the case of `CN1Cc2c(N)cccc2C(c2ccccc2)C1` (stereo not given), the compound was called inactive.
With `O=C(O)CCSCCC(=O)O`, the outcome was inactive.
On the same count and under the same terms, to `CC1CCC2CC1C2(C)C` (stereo not given) belongs “inactive”; to `Cc1c(Cl)c(=O)oc2cc(O)ccc12`, “inactive”; to `COc1cc(C=O)ccc1OC(=O)C(C)C`, “inactive”.
As to `CCCCCCCCCCCCN`, the result was inactive.
Still for that read-out and setting: to `CC(C)C(C)(C)C(C)(C)C(C)(C)S` belongs “inactive”.
On to `BrC1CCC(Br)C(Br)CCC(Br)C(Br)CCC1Br` (stereo not given), for which the AC50 is 66.3 µM (active).
In the case of `O=S(=O)(O)c1ccc(O)c2ncccc12`, the compound was called inactive.
On to `COc1cc(C)cc(O)c1`, for which the compound was classed as inactive.
The same measure, in the same setting: next, `O=C1NC(=O)c2ccccc21`: “inactive”; `CC(C)C[C@H]1C(=O)N2CCC[C@H]2[C@]2(O)O[C@](NC(=O)[C@@H]3C=C4c5cccc6[nH]c(Br)c(c56)C[C@H]4N(C)C3)(C(C)C)C(=O)N12`: “inactive”.
For the compound `Cc1cccc(C)c1[N+](=O)[O-]`, the result was inactive.
On to `O=C(O)C[C@H](O)C[C@H](O)/C=C/c1c(C2CC2)nc2ccccc2c1-c1ccc(F)cc1`, for which the outcome was inactive.
Same read-out and setting: next, `CC[Si](OC(C)=O)(OC(C)=O)OC(C)=O`: “inactive”.
On to `C=COCCOCCOCCOC=C`, for which the outcome was inactive.
Still for that read-out and setting: to `CCC(O)CO` (stereo not given) belongs “inactive”; to `CN(CCOc1ccc(CC2SC(=O)NC2=O)cc1)c1ccccn1` (stereo not given), “inactive”; to `C=CC[N+](C)(C)CC=C`, “inactive”.
On the same count and under the same terms, next, `Nc1cc([N+](=O)[O-])ccc1O`: “inactive”; `C=CC(=O)OCCOCCOCC`: “inactive”.
Still for that read-out and setting: to `COc1ccc(Cl)cc1C` belongs “inactive”; to `CCCC/C=C\CCCCCCCCCC=O`, “inactive”.
As to `CCCOCC(C)O` (stereo not given), the compound was classed as inactive.
For the compound `COc1ccc(OC)c(OC)c1`, the outcome was inactive.
Same read-out and setting: to `CCCCCCCCCCCCOCCO` belongs “inactive”; to `O=Cc1ccc(F)cc1`, “inactive”.
Still for that read-out and setting: next, `CCCCCCCCCCCCCCCC(=O)OC[C@H](O)[C@H]1OC(=O)C(O)=C1O`: “inactive”.

In general, AC50 refers to the midpoint of the concentration-response curve, whichever way the signal moves.
